From PubChem BioAssay AID540253 (National Center for Advancing Translational Sciences (NCATS), 2011) come the findings set out here.

Among all 340,000 compounds or so, about 240 (0.071%) were called active. Calls follow the shape of the full dose curve. The sample as a whole holds a higher share of actives than the screen did.
Potency is read from the fitted curve at half-maximal effect.

The target of the experiment is Snurportin-1 (Homo sapiens) + GTP-binding nuclear protein Ran (Homo sapiens) + Importin subunit beta-1 (Homo sapiens) (UniProt O95149+P62826+Q14974). Put plainly: qHTS Assay for Inhibitors of RanGTP induced Rango (Ran-regulated importin-beta cargo) - Importin beta complex dissociation. Also: nearly all actives have a fitted effect of over 45% in size. As to activity change, negative = inhibition: % of control where 0% means no effect. The conditions noted are these: Biochemical FRET Rango-importin beta; series mostly up to 46.1 µM; activity change, negative = inhibition: at the top concentration. From the text: NIH Molecular Libraries Probe Production Centers Network [MLPCN] NIH Chemical Genomics Center [NCGC] MLPCN Grant: R03 MH090808-01A1 Assay Submitter (PI): Petr Kalab NCGC Assay Overview: The small GTPase Ran regulates transport of macromolecules between the nucleus and the cytoplasm (nuclear transport) and has important functions in mitotic spindle assembly, nuclear envelope (NE) formation and nuclear pore complex (NPC) assembly. RanGTP gradient is thought to promote spindle assembly by providing a spatial clue to microtubule nucleation and Aurora A activation. Because the localized release and binding of importin alpha cargos relays this spatial clue to SAFs, inhibitors of the Rango - importin beta complex can then be used in further understanding their role in cell cycle specifically in mitosis progression. […] Activation of Aurora A has been linked to different types of cancer and a number of Aurora kinase inhibitors are being developed as potential canter therapeutics; therefore, identified inhibitors of this complex could be developed into potential anti-mitotic probes for cancer treatment. Purified recombinant proteins Rango - importin beta and RanGTP-RCC1 stock premixes were provided by the assay submitter. The assay used a fluorescence resonance energy transfer (FRET) Rango biosensor that contains the IBB of human snurportin 1 flanked by yellow fluorescent protein (EYFP) at the amino terminus and cerulean CFP10 at the carboxy terminus. […] RanGTP binding to the complex (in the presence of RCC1) releases the Rango from the complex. The flexibility of the IBB in the freed Rango allows the donor - acceptor fluorophores to interact, resulting in a high FRET signal. Inhibitors will therefore be identified based on the ability to interfere with the FRET signal increase. DMSO treated and no RanGTP-RCC1 (buffer only) wells were used as negative and positive controls respectively. FRET readings were obtained at two time points. FRET reading prior to importin beta addition (pre-read) were used flag potential compound interference; FRET reading after importin beta addition (post-read) were used to identify inhibitors.
NCGC Assay Protocol Summary: Two and a half uL/well of Rango- importin beta premix solution (0.1 uM Rango, 0.25 uM importin beta, 1x PBS, 1mM DTT, 0.02% Tween-20, 0.1% BSA final concentrations) was dispensed into 1536-well assay plates (Greiner, solid black medium-binding plates) with Aurora Discovery BioRAPTR Flying Reagent Dispenser (FRD; Beckton-Dickenson). Compound solution (23 nL) was transferred to the assay plate using Kalypsys pin tool equipped with a 1536-pin tool and incubated at room temperature for 5 min followed by a FRET pre-read using the PerkinElmer Envision plate reader. Two and a half uL/well of RanGTP-RCC1 premix solution (0.6 uM Ran, 2mM GTP, 0.2 uM RCC1, 1x PBS, 1mM DTT, 0.02% Tween-20, 0.1% BSA final concentrations) were then added and incubated at room temperature giving a final reaction volume of 5uL. After 45min FRET post-read was obtained via the Envision plate reader using the same optics and settings as the pre-read (CFP/YFP optimized dual optical module D450/D505; excitation mirror CFP 430/24 nm; and emission filters CFP 486/10 nm and YFP 530/10 nm).
On the technique in general: In qHTS, concentration-response curves come from the screen itself.
Consider `O=C(NN=Cc1ccccc1)c1ccccc1`, for which the “activity change, negative = inhibition” value was -1.55% (inactive).

`O=C(O)C(c1cccs1)C1(O)CCCCC1` (configuration not stated): the “activity change, negative = inhibition” value was 10.6% (inactive).

For the compound `Cc1cc(NC(=O)C(C)SCC(=O)Nc2cccc(S(=O)(=O)N3CCCCCC3)c2)no1` (configuration not stated), the “activity change, negative = inhibition” value is -9.26% (inactive).

`CC(=O)Oc1ccc2c(C)c(CC(C)O)c(=O)oc2c1` (configuration not stated): the Potency is 9.2 µM [inconclusive] (active).

In the case of `Cn1c(NC(=O)c2ccccc2)nc2ccccc21`, the “activity change, negative = inhibition” value was 0.409% (inactive).

Consider `CCCCN=C1N/C(=C\c2ccco2)C(=O)N1c1ccccc1`, for which the Potency is 14.6 µM [inconclusive] (active).

Turning to `Cc1nc2ccc(N)nc2nc1C`, the “activity change, negative = inhibition” value was -10.7% (inactive).

For the compound `Cc1nc(N)sc1-c1ccccc1`, the “activity change, negative = inhibition” value is 12.3% (inactive).

`NC(=O)c1ccc(N2CCCC2)nc1`: the “activity change, negative = inhibition” value was -10.8% (inactive).

Turning to `CCOc1cc(C(=O)Nc2ccc(S(=O)(=O)Nc3cnc4ccccc4n3)cc2)cc(OCC)c1OCC`, the “activity change, negative = inhibition” value was 32.9% (inactive).

In the case of `COCCN(C(=O)C(C)N1C(=O)c2ccccc2C1=O)c1c(N)n(CC(C)C)c(=O)[nH]c1=O` (configuration not stated), the “activity change, negative = inhibition” value is -2.86% (inactive).

For `COc1ccc(CC(=O)NC(C)c2ccc(Cl)c(Cl)c2)cc1S(=O)(=O)N1CCOCC1` (configuration not stated), the “activity change, negative = inhibition” value was -14.4% (inactive).

`O=C(Cc1ccc(S(=O)(=O)N2CCOCC2)s1)Nc1ccc(Br)c(C(F)(F)F)c1`: the “activity change, negative = inhibition” value was -10.6% (inactive).

With `CC(C)(C)c1nnc2sc(SCC(O)=C(C#N)c3nc4ccccc4[nH]3)nn2c1=O`, the “activity change, negative = inhibition” value was -17.3% (inactive).

For the compound `CC(=O)OC1CCC2C3CCC4=C(CC(F)C(=O)C4)C3CCC12C` (configuration not stated), the “activity change, negative = inhibition” value is -8.28% (inactive).

Turning to `CC(C=Cc1ccccc1)=NNS(=O)(=O)c1ccc([N+](=O)[O-])cc1`, the “activity change, negative = inhibition” value is -2.55% (inactive).

As to `O=C(O)C1C2C=CC(O2)C1C(=O)Nc1ccccn1` (configuration not stated), the “activity change, negative = inhibition” value is 1.27% (inactive).

Regarding `Cn1cc(C2OC(=O)c3ccccc32)c2ccccc21` (configuration not stated), the “activity change, negative = inhibition” value is -1.39% (inactive).

Consider `CN(C)c1ccc(CSc2ccccc2)cc1`, for which the “activity change, negative = inhibition” value is -10.4% (inactive).

As to `COc1ccc(-c2ccc3c(c2)[C@@H]2C[C@H](N(C)S(=O)(=O)c4ccccc4)[C@H]([C@H](C)O)C(=O)N2CC3)cc1`, the “activity change, negative = inhibition” value was -9.19% (inactive).

For `CN(CCc1ccccc1)C(=O)c1cccc(NC(=O)Cc2cccc(NC(=O)C3CCCN(C(=O)CCc4ccccc4)C3)c2)c1` (configuration not stated), the “activity change, negative = inhibition” value was -6.42% (inactive).

Turning to `O=S(=O)(Cc1ccc(Cl)cc1Cl)c1ccc(Cl)cc1`, the “activity change, negative = inhibition” value was 8.21% (inactive).

Turning to `CCCCC(=O)NC(c1ccc(OC)c(OC)c1)c1ccc2cccnc2c1O` (configuration not stated), the “activity change, negative = inhibition” value was 0.729% (inactive).

In the case of `CC(NC(=O)c1ccccc1)C(=O)Nc1ccccc1` (configuration not stated), the “activity change, negative = inhibition” value is 2.79% (inactive).

Turning to `CCOc1ccc(S(=O)(=O)N2CCN(C(=O)c3oc4ccccc4c3C)CC2)cc1`, the “activity change, negative = inhibition” value is 21% (inactive).

For the compound `O=C1c2ccccc2C(=O)C1C(=O)C1CC1`, the “activity change, negative = inhibition” value was 0.674% (inactive).

With `O=[N+]([O-])c1cc2ccccc2nc1-c1ccccc1`, the “activity change, negative = inhibition” value was 6.66% (inactive).

As to `Cc1ccc(S(=O)(=O)N2CCN(C(=O)c3cc(S(=O)(=O)N4CCOCC4)ccc3F)CC2)cc1`, the “activity change, negative = inhibition” value was 6.87% (inactive).

For the compound `O=C(Nc1c(Br)cc2c(c1Br)Cc1ccccc1-2)C(F)(F)F`, the “activity change, negative = inhibition” value was -9.71% (inactive).

For the compound `C/C(=N\Nc1ccc(Cl)nn1)c1ccccc1O`, the “activity change, negative = inhibition” value was -0.572% (inactive).

For the compound `O=c1[nH]c2c(c(=O)n1-c1ccccc1)CCO2`, the “activity change, negative = inhibition” value is 28.5% (inactive).

Regarding `CCOC(=O)C1=NN(c2ccc(Cl)cc2)/C(=C/C2=NCCc3cc(OC)c(OC)cc32)S1`, the “activity change, negative = inhibition” value was 0.611% (inactive).

Turning to `COc1ccc(-c2nnc(-c3ccc4ccccc4c3)o2)cc1`, the “activity change, negative = inhibition” value was -10.4% (inactive).

On to `Oc1cccc(CCc2ccccn2)c1`, for which the “activity change, negative = inhibition” value was 2.99% (inactive).

For `C(#CCN1CCOCC1)CCCN1CCOCC1`, the “activity change, negative = inhibition” value was -7.44% (inactive).

As for `Nc1ccc2c(c1)C(O)c1ccc(Cl)cc1-2` (configuration not stated), the “activity change, negative = inhibition” value was 12% (inactive).

Consider `C=C(C)CNC(=S)Nc1ccc(S(=O)(=O)Nc2cnc3ccccc3n2)cc1`, for which the “activity change, negative = inhibition” value is 23.2% (inactive).

Consider `CCOC(=O)C1CCCN(C(=O)Cn2ncc3c(=O)oc4ccc(C)cc4c32)C1` (configuration not stated), for which the “activity change, negative = inhibition” value is -6.21% (inactive).

For `O=C(CC1Sc2ccccc2NC1=O)NNc1ccc(Cl)c(Cl)c1` (configuration not stated), the “activity change, negative = inhibition” value is -9.85% (inactive).

For the compound `O=C(O)c1ccc([N+](=O)[O-])cc1Sc1ccsc1`, the “activity change, negative = inhibition” value was 0.213% (inactive).

As to `O=C1C2C3C=CC(C3)C2C(=O)N1c1ncc([N+](=O)[O-])s1` (configuration not stated), the “activity change, negative = inhibition” value is 2.52% (inactive).

On to `CCc1c(Nc2ccccc2Cl)nc(N)[nH]c1=O`, for which the “activity change, negative = inhibition” value was 4.91% (inactive).

In the case of `Nc1ccc2[nH]c(=S)sc2c1`, the “activity change, negative = inhibition” value was 6.09% (inactive).

Turning to `CCCCN1CC(CO)Oc2cccc(F)c2S1(=O)=O` (configuration not stated), the “activity change, negative = inhibition” value was -9.79% (inactive).

For `CC1(C)C(=O)CCC2(C)C1=CCC1C2C(=O)CC2(C)C1CCC2(O)C(=O)CO` (configuration not stated), the “activity change, negative = inhibition” value is 24.8% (inactive).

In the case of `O=C(OCCOc1ccccc1Cl)c1cc(S(=O)(=O)N2CCCCC2)ccc1N1CCOCC1`, the “activity change, negative = inhibition” value was -8.97% (inactive).

Regarding `COC(=O)Cc1c(C)c2ccc(OCC(=O)NCc3ccc4c(c3)OCO4)cc2oc1=O`, the “activity change, negative = inhibition” value was -12.3% (inactive).

For `Cc1cc(NC(=O)c2cc3ccccc3o2)no1`, the “activity change, negative = inhibition” value is -27% (inactive).

As for `COc1cc2c(cc1OC)C(/C=C/c1ccco1)=NCC2`, the Potency is 8.2 µM [inconclusive] (active).

Regarding `O=[N+]([O-])c1ccc(NS(=O)(=O)c2ccccc2)c(Cl)c1`, the “activity change, negative = inhibition” value is -8.5% (inactive).

Consider `CC(=O)N1CCc2ccc(N)cc21`, for which the “activity change, negative = inhibition” value is 0.796% (inactive).

With `S=C(Nc1ccccc1)Nc1ccc2ccccc2c1`, the “activity change, negative = inhibition” value is 11.2% (inactive).

For `COCCNc1nc2nonc2nc1N(C)Cc1ccc(C)cc1`, the “activity change, negative = inhibition” value is -7.61% (inactive).

As to `O=C(Nc1ccn(CCCNCc2ccc3[nH]ccc3c2)c(=O)n1)OCc1ccccc1`, the “activity change, negative = inhibition” value is -18% (inactive).

Regarding `COc1ccc(C(CNC(=O)c2cccc(S(=O)(=O)Nc3ccc(Br)cc3)c2)N(C)C)cc1` (configuration not stated), the “activity change, negative = inhibition” value is -6.82% (inactive).

As to `Cn1c(CNC(=O)C(C)(C)C)nc2ccccc21`, the “activity change, negative = inhibition” value is 0.931% (inactive).

Take `Cc1ccc(S(=O)(=O)n2oc(=O)c(C3CCCCC3)c2N)cc1`: the “activity change, negative = inhibition” value is -10.6% (inactive).

`CC(=NNC(=O)c1ccncc1)c1ccc(Cl)c(Cl)c1`: the “activity change, negative = inhibition” value is -0.0471% (inactive).

`Nc1ccc2c(c1)C(=Cc1cccnc1)c1ccccc1-2`: the “activity change, negative = inhibition” value is -0.303% (inactive).

On to `Cc1cccc(C2c3c(n(C)c(=O)n(C)c3=O)N=C3c4ccccc4C(=O)C32)c1` (configuration not stated), for which the “activity change, negative = inhibition” value was 15.3% (inactive).

As for `Cc1c(CCC(=O)O)c(=O)oc2cc(OCc3ccc(Br)cc3)ccc12`, the “activity change, negative = inhibition” value is 18.2% (inactive).

Turning to `CC(C)OC(=O)c1ccc(NCc2cc(O)ccc2O)cc1Cl`, the “activity change, negative = inhibition” value was -14.8% (inactive).

For `O=c1[nH]c(=S)[nH]c(O)c1/C=C1\C=Nc2ccccc21`, the “activity change, negative = inhibition” value was -10% (inactive).

Regarding `O=C(/C=C/Nc1ccc(S(=O)(=O)Nc2cnc3ccccc3n2)cc1)c1cccnc1`, the Potency was 3.26 µM [inconclusive] (active).

In the case of `COC(=O)C1=C(C)N(c2ccc(Br)cc2)C(=O)/C1=C\c1ccco1`, the “activity change, negative = inhibition” value was -5.05% (inactive).

As for `COCCNc1nc2nonc2nc1N1CCCC1c1nccs1` (configuration not stated), the Potency is 18.4 µM [inconclusive] (active).

For `O=C(O)c1ccccc1/C=N/Nc1ccc(S(=O)(=O)Nc2ccc(Cl)cc2)cc1[N+](=O)[O-]`, the “activity change, negative = inhibition” value was -1.28% (inactive).
